# Source: the supplement of paper PMC12067093, “Discovery and optimisation of a covalent ligand for TRIM25 and its application to targeted protein ubiquitination” (Chemical Science, 2025)
# The full data set covers some 21,000 targets. This sample favours those with the largest changes.
# Molecular target: CLIC1_O00299_191_LHIVQVVCKK (UniProt O00299)
# Experiment: probe-labelled cysteine peptide fold change vs DMSO (competition) (log2 fold change); higher = less target engagement (more negative = stronger competition)
# Conditions: THP-1, incubation time: 4 h
# 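Note: competitive chemoproteomic profiling in live THP-1 cells with an iodoacetamide desthiobiotin (IA-DTB) probe, comparing probe-labelled peptide intensities in compound-treated cells against DMSO-treated controls.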
structure (smiles),measurement,setting,value
CC1Cc2ccccc2N1C(=O)C1CCCN(C(=O)CCl)C1 (mixture of isomers) [TRIM25 ligand 11 (diastereomer mixture)],probe-labelled cysteine peptide fold change,10 µM,-0.428
same,probe-labelled cysteine peptide fold change,50 µM,-0.575
